PubChem BioAssay AID1159580 (chemical genetic matrix, 2015)
“And” between values parts separate entries of the source, which are not always exact repeats. Equal entries are not always repeated. The whole screen tested about 5,500 compounds, of which about 2,000 (36%) were called active. Not shown: some 18% with an inconclusive outcome. No stated cut-off is given here; in the data, active means normalized growth mostly below about 0.91 (no sharp cut-off); inconclusive means no clear call, values can overlap the other calls; inactive means mostly above about 0.92. Some of the results follow.

Test: chemical genetic growth profiling, strain panel (AID 1159580);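 further: tested at 20 µM; growth read once vehicle control cultures reached saturation at 30 °C; 1 = growth at the plate median or of vehicle wells; lower values mean less growth of the strain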
Settings: S. cerevisiae deletion strains, growth OD

Measured: normalized growth

COc1ccc(/C=C/C(=O)O)cc1OC
inactive: locus YAL013W, strain DEP1, hits give low values 1 | locus YAL021C, strain ccr4, hits give low values 1.04 | locus YAL026C, strain drs2, hits give low values 0.99 | locus YAL030W, strain snc1, hits give low values 0.999 | locus YBL061C, strain skt5, hits give low values 0.987 | locus YBR009C, strain hhf1, hits give low values 1.01 | locus YBR021W, strain FUR4, hits give low values 1.04 | locus YBR023C, strain chs3, hits give low values 1.01 | locus YBR171W, strain sec66, hits give low values 0.965 | locus YBR229C, strain ROT2, hits give low values 1.02 | locus YBR231C, strain swc5, hits give low values 0.981 | locus YBR279W, strain paf1, hits give low values 1 | locus YCL011C, strain gbp2, hits give low values 0.991 | locus YCL016C, strain dcc1, hits give low values 1.04 | locus YCL029C, strain bik1, hits give low values 1.02 | locus YCL061C, strain MRC1, hits give low values 0.995 | locus YCL069W, strain vba3, hits give low values 0.955 | locus YCR088W, strain abp1, hits give low values 0.984 | locus YDL005C, strain med2, hits give low values 0.979 | locus YDL035C, strain GPR1, hits give low values 1.14 | locus YDL040C, strain nat1, hits give low values 0.991 | locus YDL101C, strain DUN1, hits give low values 1 | locus YDL134C, strain PPH21, hits give low values 1.06 | locus YDL185W, strain tfp1, hits give low values 1 | locus YDL192W, strain arf1, hits give low values 1.03 | locus YDR001C, strain nth1, hits give low values 0.981 | locus YDR069C, strain doa4, hits give low values 0.97 | locus YDR101C, strain arx1, hits give low values 1.01 | locus YDR137W, strain rgp1, hits give low values 1.02 | locus YDR159W, strain sac3, hits give low values 0.94 | locus YDR162C, strain NBP2, hits give low values 1.13 | locus YDR195W, strain ref2 0.961 | locus YDR297W, strain sur2, hits give low values 0.984 | locus YDR318W, strain mcm21, hits give low values 1.03 | locus YDR334W, strain swr1, hits give low values 0.975 | locus YDR335W, strain msn5, hits give low values 0.984 | locus YDR388W, hits give low values 1.01 | locus YDR392W, strain spt3, hits give low values 0.943 | locus YDR502C, strain sam2, hits give low values 1.03 | locus YEL003W, strain gim4, hits give low values 0.981 | locus YEL037C, strain rad23, hits give low values 0.981 | locus YEL061C, strain CIN8 (second series), hits give low values 0.976 | locus YEL061C, strain CIN8, hits give low values 1.01 | locus YER015W, strain faa2, hits give low values 1 | locus YER016W, strain bim1, hits give low values 0.991 | locus YER110C, hits give low values 1 | locus YER111C, strain swi4, hits give low values 0.974 | locus YER155C, strain BEM2 (second series), hits give low values 0.958 | locus YER155C, strain BEM2, hits give low values 1.01 | locus YER167W, strain BCK2, hits give low values 1.01 | locus YFR010W, strain ubp6, hits give low values 0.955 | locus YGL078C, strain dbp3, hits give low values 1 | locus YGL086W, strain mad1, hits give low values 1.01 | locus YGL167C, strain pmr1, hits give low values 0.999 | locus YGL173C, strain kem1, hits give low values 0.979 | locus YGL227W, strain vid30, hits give low values 0.984 | locus YGL240W, strain doc1, hits give low values 0.989 | locus YGL253W, strain hxk2, hits give low values 0.942 | locus YGR078C, strain PAC10, hits give low values 1.09 | locus YGR135W, strain pre9, hits give low values 1.04 | locus YGR252W, strain gcn5, hits give low values 1.19 | locus YHR013C, strain ard1, hits give low values 0.993 | locus YHR027C, strain rpn1, hits give low values 0.992 | locus YHR030C, strain SLT2, hits give low values 0.949 | locus YHR079C, strain IRE1 (second series), hits give low values 0.998 | locus YHR079C, strain IRE1, hits give low values 0.958 | locus YHR094C, strain hxt1, hits give low values 0.996 | locus YHR129C, strain ARP1, hits give low values 1.02 | locus YHR142W, strain chs7, hits give low values 0.993 | locus YHR200W, strain rpn10, hits give low values 0.999 | locus YIL066C, strain RNR3, hits give low values 1.01 | locus YIL125W, strain kgd1, hits give low values 1.02 | locus YIR030C, strain dcg1, hits give low values 0.998 | locus YJL092W, strain hpr5, hits give low values 0.974 | locus YJL095W, strain BCK1 (second series), hits give low values 0.981 | locus YJL095W, strain BCK1, hits give low values 0.972 and 1.18 | locus YJL115W, strain asf1, hits give low values 0.998 | locus YJL129C, strain trk1, hits give low values 0.968 | locus YJL134W, strain LCB3, hits give low values 1.01 | locus YJL154C, strain vps35, hits give low values 0.976 | locus YJL164C, strain tpk1, hits give low values 1.03 | locus YJL166W, strain qcr8, hits give low values 0.999 | locus YJL168C, strain set2, hits give low values 1.01 | locus YJL187C, strain SWE1 (second series), hits give low values 1.03 | locus YJL187C, strain SWE1, hits give low values 1.01 | locus YJR043C, strain POL32, hits give low values 1.06 | locus YJR066W, strain TOR1, hits give low values 0.907 | locus YKL009W, strain mrt4, hits give low values 0.971 | locus YKL068W, hits give low values 0.988 | locus YKL085W, strain MDH1 (second series), hits give low values 1 | locus YKL085W, strain MDH1, hits give low values 1 | locus YKL160W, strain elf1, hits give low values 1.04 | locus YKR001C, strain vps1, hits give low values 1.08 | locus YKR026C, strain gcn3, hits give low values 0.963 | locus YKR091W, strain srl3, hits give low values 1.01 | locus YLL001W, strain dnm1, hits give low values 0.976 | locus YLL026W, hits give low values 0.997 | locus YLL041C, strain sdh2, hits give low values 0.992 | locus YLR027C, strain aat2, hits give low values 1 | locus YLR058C, strain SHM2, hits give low values 1.01 | locus YLR102C, strain apc9, hits give low values 0.996 | locus YLR113W, strain HOG1, hits give low values 0.968 | locus YLR221C, strain rsa3, hits give low values 0.95 | locus YLR258W, strain gsy2, hits give low values 1.02 | locus YLR262C, strain YPT6 (second series), hits give low values 0.995 | locus YLR268W, strain sec22, hits give low values 1.05 | locus YLR320W, strain mms22, hits give low values 0.99 | locus YLR342W, strain FKS1 (second series), hits give low values 1.01 | locus YLR342W, strain FKS1, hits give low values 1.01 | locus YLR357W, strain rsc2, hits give low values 0.988 | locus YLR370C, strain arc18, hits give low values 0.971 | locus YLR371W, strain rom2, hits give low values 1.02 | locus YLR384C, strain iki3, hits give low values 0.998 | locus YML016C, strain PPZ1, hits give low values 1 | locus YML032C, strain rad52, hits give low values 1.02 | locus YML120C, strain ndi1, hits give low values 1.01 | locus YML124C, strain tub3, hits give low values 0.994 | locus YMR058W, strain fet3, hits give low values 0.991 | locus YMR078C, strain ctf18, hits give low values 1.01 | locus YMR125W, strain sto1, hits give low values 0.974 | locus YMR129W, hits give low values 1 | locus YMR205C, strain PFK2, hits give low values 1.05 | locus YMR223W, strain ubp8, hits give low values 1.03 | locus YMR231W, strain pep5, hits give low values 0.965 | locus YNL067W, strain RPL9B, hits give low values 1 | locus YNL071W, strain lat1, hits give low values 0.998 | locus YNL128W, strain TEP1, hits give low values 1.02 | locus YNL183C, strain NPR1, hits give low values 0.904 | locus YNL209W, strain ssb2, hits give low values 1.01 | locus YNL233W, strain BNI4, hits give low values 1.12 | locus YNL248C, strain rpa49, hits give low values 0.958 | locus YNL250W, strain rad50, hits give low values 1.03 | locus YNL271C, strain bni1, hits give low values 1.02 | locus YNL298W, strain CLA4, hits give low values 1.05 | locus YNL307C, strain MCK1, hits give low values 1.01 | locus YNL322C, strain KRE1 (second series), hits give low values 0.981 | locus YNL322C, strain KRE1, hits give low values 1.01 | locus YNR049C, strain mso1, hits give low values 0.99 | locus YNR052C, strain pop2, hits give low values 1.02 | locus YOL012C, strain htz1 1.37 | locus YOL147C, strain pex11, hits give low values 1.01 | locus YOR001W, strain rrp6, hits give low values 0.926 | locus YOR061W, strain CKA2, hits give low values 0.995 | locus YOR069W, strain VPS5, hits give low values 1.01 | locus YOR070C, strain gyp1, hits give low values 0.999 | locus YOR080W, strain dia2, hits give low values 0.978 | locus YOR083W, strain WHI5, hits give low values 1.04 | locus YOR106W, strain vam3, hits give low values 1.02 | locus YOR136W, strain idh2, hits give low values 1.01 | locus YOR144C, strain elg1, hits give low values 1 | locus YOR184W, strain ser1, hits give low values 1.08 | locus YOR231W, strain MKK1, hits give low values 0.944 | locus YOR265W, strain rbl2, hits give low values 0.991 | locus YOR270C, strain vph1, hits give low values 0.977 | locus YOR290C, strain snf2, hits give low values 1.04 | locus YOR316C, strain cot1, hits give low values 1.01 | locus YPL051W, strain arl3, hits give low values 0.98 | locus YPL078C, strain atp4, hits give low values 1.03 | locus YPL106C, strain sse1, hits give low values 1.04 | locus YPL240C, strain hsp82, hits give low values 0.986 | locus YPL256C, strain CLN2, hits give low values 0.968 | locus YPR119W, strain clb2, hits give low values 1.01 | locus YPR141C, strain kar3, hits give low values 1 | locus YPR163C, strain tif3, hits give low values 1.02 | locus YPR167C, strain met16, hits give low values 1.03 | strain wtn01, hits give low values 1.02
active: locus YDL074C, strain BRE1, hits give low values 1.4 [resistant] | locus YGL248W, strain PDE1, hits give low values 1.12 [resistant] | locus YIL073C, strain SPO22, hits give low values 1.55 [resistant] | locus YLR039C, strain RIC1, hits give low values 1.42 [resistant] | locus YMR307W, strain GAS1, hits give low values 1.53 [resistant] | locus YOL006C, strain TOP1, hits give low values 1.83 [resistant]
